Reference: PubChem BioAssay AID1159580 (chemical genetic matrix, 2015)
Hit rate of the full screen: of about 5,500 compounds, about 2,000 (36%) were called active. About 18% were inconclusive and are not listed. Rule as the data show it: active = normalized growth mostly below about 0.91 (no sharp cut-off); inconclusive = no clear call, values can overlap the other calls; inactive = mostly above about 0.92. Some of the results follow.

Experiment: chemical genetic growth profiling, strain panel (AID 1159580);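 also: tested at 20 µM; growth read once vehicle control cultures reached saturation at 30 °C; 1 = growth at the plate median or of vehicle wells; lower values mean less growth of the strain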
Conditions: S. cerevisiae deletion strains, growth OD

Measured: normalized growth

CN(C)CCc1c[nH]c2ccc(Cn3cncn3)cc12
inactive: locus YHR030C, strain SLT2, hits give low values 0.92 | locus YHR079C, strain IRE1, hits give low values 0.928 | locus YJL095W, strain BCK1, hits give low values 0.961 | locus YJR066W, strain TOR1, hits give low values 0.914 | locus YLR113W, strain HOG1, hits give low values 0.918 | locus YNL183C, strain NPR1, hits give low values 0.926 | locus YOR231W, strain MKK1, hits give low values 0.928 | locus YPL256C, strain CLN2, hits give low values 0.936

CC(N)=NCCC[C@H](N)C(=O)O
inactive: locus YAL040C, strain CLN3, hits give low values 1 | locus YCL061C, strain MRC1 (second series), hits give low values 1.01 | locus YDR363W, strain ESC2, hits give low values 1.01 | locus YER002W, strain NOP16, hits give low values 0.997 | locus YMR263W, strain SAP30, hits give low values 1.02 | locus YMR307W, strain GAS1, hits give low values 1.01 | locus YNL175C, strain NOP13, hits give low values 1.01 | locus YNL197C, strain WHI3, hits give low values 0.999 | locus YNL224C, strain SQS1, hits give low values 1 | locus YOR083W, strain WHI5 (second series), hits give low values 1.02 | locus YPL241C, strain CIN2, hits give low values 1.01
